Laboratory results from PubChem BioAssay AID651785 (The Scripps Research Institute Molecular Screening Center, 2012).
About 950 (40%) of roughly 2,400 compounds were called active. Cut-off read from the data, not from the text of the source: active = inhibition above about 49%; inactive = the rest. A selection follows.

Target: Trace amine-associated receptor 1 (Homo sapiens) (UniProt Q96RJ0)
Assay: TAAR1 receptor blockers, repeat testing – cell-based, fluorescence, confirmation (AID 651785);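 note: CHO-Ga16 host cells challenged with agonist PEA near its EC80; 0% = agonist at EC80 plus vehicle and 100% = vehicle with no agonist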
Settings: TAAR1-expressing cells, fluorescence antagonist read-out; at 3 µM; hits give high values

Sequence of Trace amine-associated receptor 1 (Homo sapiens) (Q96RJ0 whole entry, looked up): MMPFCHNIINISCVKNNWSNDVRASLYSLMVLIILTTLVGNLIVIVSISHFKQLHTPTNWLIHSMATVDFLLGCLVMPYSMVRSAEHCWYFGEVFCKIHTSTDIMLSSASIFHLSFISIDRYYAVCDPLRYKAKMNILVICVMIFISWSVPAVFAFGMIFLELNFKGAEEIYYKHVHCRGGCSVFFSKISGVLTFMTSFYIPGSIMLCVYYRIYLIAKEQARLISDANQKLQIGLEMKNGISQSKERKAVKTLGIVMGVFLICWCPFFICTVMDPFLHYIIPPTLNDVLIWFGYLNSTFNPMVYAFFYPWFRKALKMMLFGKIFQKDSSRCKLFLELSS

Q: How did the inhibition turn out when COC(=O)Cc1nnn2c1[C@H](C)[C@H](c1ccccc1[N+](=O)[O-])OCC2 was run?
A: 30.1% (inactive)

Q: With COc1ccc(S(=O)(=O)N(CC(=O)NCc2ccco2)c2ccc(F)cc2)cc1 as the compound, how does the inhibition read?
A: 39.1% (inactive)

Q: How did the inhibition turn out when Clc1ccc(Nc2ncnc3c2nnn3Cc2ccccc2)cc1 was run?
A: 31% (inactive)

Q: How did the inhibition turn out when Fc1ccc(/C=N/Nc2nc(-c3cccnc3)nc3ccccc23)cc1 was run?
A: 41.7% (inactive)

Q: Cc1ccc(NC(=O)c2ccc(CSc3ncnc4nc[nH]c34)cc2)c(C)c1 was tested. Which inhibition did it give?
A: 25.9% (inactive)

Q: How did the inhibition turn out when O=C1c2ccccc2C(=O)N1CCC#Cc1ccc2cc(C3(O)CCCCC3)oc(=O)c2c1 was run?
A: 69.5% (active)

Q: Which inhibition does the source give for COc1ccc(C2=NOC(Cn3nc(C(=O)NCc4ccc5c(c4)OCO5)cc3-c3ccccc3)C2)cc1 (stereo unspecified) here?
A: 48.2% (inactive)

Q: CC(=O)N1CCN(C(=O)c2cc(-c3ccc(Cl)s3)nc3ccccc23)CC1 was tested. Which inhibition did it give?
A: 38.7% (inactive)

Q: Which inhibition does the source give for O=C(Nc1ccc(-c2nnc(-c3ccccc3)o2)cc1)c1ccc(Br)o1 here?
A: 21.3% (inactive)

Q: How did the inhibition turn out when Cc1cccc(NC(=O)c2ccc(COc3ccccc3[N+](=O)[O-])o2)n1 was run?
A: 35% (inactive)

Q: With COc1ccc(-c2nn(-c3ccccc3)cc2C(=O)Nc2nccs2)cc1OC as the compound, how does the inhibition read?
A: 46.5% (inactive)

Q: For Cc1ccccc1NC(=O)Cc1nc(COC(=O)C(C)(C)Oc2ccc(Cl)cc2)cs1, which inhibition is on record?
A: 58.9% (active)

Q: For Cc1ccccc1OCC(=O)Nc1ccc(N2CCN(C(=O)C(C)C)CC2)c(Cl)c1, which inhibition is on record?
A: 55.3% (active)

Q: For Oc1ccc(/C=N/Nc2nc(-c3ccccc3F)nc3ccccc23)c(O)c1, which inhibition is on record?
A: 55.8% (active)

Q: How did the inhibition turn out when COc1ccc(CCNC(=O)c2ccc(CS(=O)(=O)c3ccc(Br)cc3)o2)cc1OC was run?
A: 52.1% (active)

Q: O=C(O)c1ccc(NC(=O)c2cn(-c3ccccc3)nc2-c2ccc(Cl)cc2)cc1 was tested. Which inhibition did it give?
A: 46.9% (inactive)

Q: With CCOc1ccc(N2CC(C(=O)N/N=C/c3sccc3C)CC2=O)cc1 (stereo unspecified) as the compound, how does the inhibition read?
A: 9.4% (inactive)

Q: With C/C(=N\Nc1ncc(Cl)cc1Cl)c1ccc(S(=O)(=O)NCc2ccco2)cc1 as the compound, how does the inhibition read?
A: 33% (inactive)

Q: How did the inhibition turn out when COc1ccc(S(=O)(=O)N2CCCC(C(=O)Nc3ccc(NC(=O)c4ccccn4)cc3)C2)cc1 (stereo unspecified) was run?
A: 56.2% (active)

Q: With COc1ccc(OC)c2[nH]c(=O)c(CCNC(=O)C(=O)c3c[nH]c4ccccc34)cc12 as the compound, how does the inhibition read?
A: 49.5% (active)

Q: How did the inhibition turn out when CC(=O)OCCN(CCCn1c(-c2ccncc2)nc2ccccc21)c1nc(-c2ccc(C)cc2)cs1 was run?
A: 36.5% (inactive)

Q: For COc1ccc(CC(=O)Nc2c(C(N)=O)oc3ccccc23)cc1, which inhibition is on record?
A: 28.8% (inactive)

Q: Which inhibition does the source give for COc1ccc(N(CC(=O)N/N=C/c2cccs2)S(=O)(=O)c2ccc(OC)c(OC)c2)cc1 here?
A: 42.2% (inactive)

Q: How did the inhibition turn out when CC(C)N(Cc1ccccc1)C(=O)COC(=O)c1ccccc1SCC(=O)N1CCCC1 was run?
A: 52.8% (active)

Q: For O=S1(=O)c2c(cccc2N2CCCCC2)O[C@H](COCc2ccccc2)CN1C1CC1, which inhibition is on record?
A: 32.1% (inactive)

Q: With COc1ccc(CN(C)C(=O)c2cc(-c3ccc(C)cc3C)nc3ccccc23)c(OC)c1OC as the compound, how does the inhibition read?
A: 53.7% (active)

Q: How did the inhibition turn out when COc1ccc(CCNC(=O)C(=O)NCC2OCCN2S(=O)(=O)c2ccc(OC)c(C)c2)cc1 (stereo unspecified) was run?
A: 26.8% (inactive)

Q: How did the inhibition turn out when C=CCC[C@@H](Cc1ccc(F)cc1)C(=O)O[C@H](CNC(=O)[C@H](CC=C)CC(=O)N(CCO)Cc1ccccc1)c1ccccc1 was run?
A: 57.8% (active)

Q: For COc1ccc(-c2cc(C(=O)N(C)CC(=O)Nc3ccccc3Cl)c3ccccc3n2)cc1OC, which inhibition is on record?
A: 52.2% (active)

Q: How did the inhibition turn out when C[C@H](NC(=O)c1nc[nH]c1C(=O)NCC(=O)OC(C)(C)C)C(=O)OCc1ccccc1 was run?
A: 46.1% (inactive)

Q: Which inhibition does the source give for Cc1ccc2c(c1)N(CC(=O)NCCc1ccc(Cl)cc1)C(=O)c1cccnc1O2 here?
A: 50.5% (active)
